In the supplement of paper PMC3545927:
Some of the results follow. The true hit rate is not given.

Biological target: furin, P09958
Assay: furin cleavage Z-score vs untreated control; higher = more cleavage, active = 3.5 or more, inactive = 1 or less, 8 variable residues between constant flanks
Outline: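 To give the cleavage Z-score, log read counts were set against furin-free reactions, lowess-adjusted and scaled by median absolute deviation. These counts came from PCR adapter-tagged, sequenced DNA released when purified furin cut 8-mer peptides fused to a cDNA oligonucleotide and held on magnetic beads by their N-terminus. Digests were 0.01 ml, 1:10 enzyme:substrate, in 50 mM HEPES pH 7.5 with CaCl2 and NaCl, for 7.5, 15 or 30 min.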

Chain of furin, P09958 (P09958 whole entry): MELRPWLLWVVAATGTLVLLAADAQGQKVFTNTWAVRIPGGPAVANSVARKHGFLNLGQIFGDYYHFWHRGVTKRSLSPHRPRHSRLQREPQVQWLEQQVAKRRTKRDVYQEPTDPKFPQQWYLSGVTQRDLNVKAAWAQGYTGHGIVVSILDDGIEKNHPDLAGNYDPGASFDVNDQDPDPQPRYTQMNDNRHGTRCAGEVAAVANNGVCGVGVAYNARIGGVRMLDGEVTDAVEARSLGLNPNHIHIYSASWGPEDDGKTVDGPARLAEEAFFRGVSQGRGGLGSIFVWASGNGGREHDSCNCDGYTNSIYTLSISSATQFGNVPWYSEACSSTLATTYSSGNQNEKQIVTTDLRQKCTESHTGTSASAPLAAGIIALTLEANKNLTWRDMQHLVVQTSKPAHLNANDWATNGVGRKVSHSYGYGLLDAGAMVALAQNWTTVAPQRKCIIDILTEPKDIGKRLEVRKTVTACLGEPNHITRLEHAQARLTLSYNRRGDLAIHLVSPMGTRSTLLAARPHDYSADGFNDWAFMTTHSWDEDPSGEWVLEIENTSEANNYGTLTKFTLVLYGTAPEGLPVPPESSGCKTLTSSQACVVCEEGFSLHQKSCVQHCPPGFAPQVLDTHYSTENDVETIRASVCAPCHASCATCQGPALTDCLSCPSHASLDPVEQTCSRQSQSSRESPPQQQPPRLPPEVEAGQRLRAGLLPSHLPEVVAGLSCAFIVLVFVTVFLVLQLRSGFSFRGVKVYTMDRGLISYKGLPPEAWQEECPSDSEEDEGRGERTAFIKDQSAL

Sequence | furin cleavage Z-score (7.5 min) | furin cleavage Z-score (15 min) | furin cleavage Z-score (30 min)
CAKTSERSQPAGNASASA [HC186] | 2.56 | -0.461 (inactive) | 0.776 (inactive)
CARVKRSRRRAGNASASA [FS-2839] | 10.1 (active) | 10.8 (active) | 9.23 (active)
CAGESRSRRRAGNASASA [FS-329] | 2.73 | 3.06 | 3.66 (active)
CADPSRSRRRAGNASASA [FS-1448] | 0.778 (inactive) | 3.15 | 3.47
CAKTSRSRRRAGNASASA [FS-1225] | 5.45 (active) | 6.99 (active) | 6.15 (active)
CAMWPLLLLLAGNASASA [HC557] | 0.169 (inactive) | 0.292 (inactive) | -0.0686 (inactive)
CAQVLPCSFTAGNASASA [HC497] | 1.05 | -1.13 (inactive) | 0.347 (inactive)
CAVVCCSMHYAGNASASA [HC2075] | -0.613 (inactive) | 1.54 | 1.45
CASSTSGITGAGNASASA [HC1338] | -0.675 (inactive) | -0.0853 (inactive) | -0.923 (inactive)
CAELVTSTWVAGNASASA [HC2165] | 1.19 | -1.53 (inactive) | 0.617 (inactive)
CATPARKKRLAGNASASA [FS-729] | 7.39 (active) | 8.85 (active) | 8.77 (active)
CALSDRKKRLAGNASASA [FS-1137] | 4.97 (active) | 5.99 (active) | 4.87 (active)
CAQYWRDKRLAGNASASA [FS-1154] | 0.77 (inactive) | 0.402 (inactive) | 0.0823 (inactive)
CALPPIIQRLAGNASASA [HC1600] | -1.17 (inactive) | -0.382 (inactive) | -0.2 (inactive)
CAGSLRKKRLAGNASASA [FS-1528] | 8.24 (active) | 9.41 (active) | 8.69 (active)
CALMHRKKRLAGNASASA [FS-351] | 8.68 (active) | 11 (active) | 9.08 (active)
CASVVTSTWVAGNASASA [HC2157] | 1.21 | -0.109 (inactive) | 0.831 (inactive)
CAGEPGDPDLAGNASASA [HC1357] | -1.27 (inactive) | -0.0644 (inactive) | 0.75 (inactive)
CAWVPCHRPSAGNASASA [HC2308] | -0.717 (inactive) | 2.59 | 0.688 (inactive)
CAEVPCHRESAGNASASA [HC2392] | 0.318 (inactive) | 1.09 | 0.395 (inactive)
CADFSLDPTFAGNASASA [HC892] | 0.169 (inactive) | -0.616 (inactive) | -1.12 (inactive)
CATTGEIPFYAGNASASA [HC845] | -1.32 (inactive) | -1.97 (inactive) | 0.0887 (inactive)
CAVQEDAASLAGNASASA [HC1535] | -1.62 (inactive) | -0.428 (inactive) | -0.272 (inactive)
CALCSALYVGAGNASASA [HC296] | -0.409 (inactive) | -0.564 (inactive) | 0.88 (inactive)

Sequence | furin cleavage Z-score (7.5 min) | furin cleavage Z-score (15 min) | furin cleavage Z-score (30 min)
CAMFECSQHLAGNASASA [HC1687] | -0.00522 (inactive) | -0.149 (inactive) | -0.982 (inactive)
CAVVCWSMSYAGNASASA [HC87] | -0.794 (inactive) | -0.454 (inactive) | -0.791 (inactive)
CARSQRSWRLAGNASASA [FS-1162] | -0.897 (inactive) | -0.415 (inactive) | -1.15 (inactive)
CATPRRQKRLAGNASASA [FS-881] | 9.61 (active) | 11.3 (active) | 9.49 (active)
CAKHNRPRRDAGNASASA [FS-602] | 12.5 (active) | 11.7 (active) | 9.21 (active)
CARSPRPRGDAGNASASA [FS-3090] | 0.374 (inactive) | -0.595 (inactive) | 0.318 (inactive)
CAPGPRPRRDAGNASASA [FS-472] | 14.1 (active) | 15 (active) | 10.8 (active)
CAPEPREQRDAGNASASA [FS-1045] | -0.201 (inactive) | -0.175 (inactive) | -0.45 (inactive)
CAPLARPRRDAGNASASA [FS-556] | 9.88 (active) | 7.62 (active) | 6.73 (active)
CAPLARAAWEAGNASASA [HC1566] | 0.967 (inactive) | 1.75 | 0.234 (inactive)
CAGSRRPRRDAGNASASA [FS-789] | 13.1 (active) | 13 (active) | 10.2 (active)
CAGSRRWGRYAGNASASA [FS-167] | -0.565 (inactive) | 1.19 | 2.01
CAMMECSQHLAGNASASA [HC1686] | -0.328 (inactive) | 0.731 (inactive) | 0.7 (inactive)
CAEVVTVTWVAGNASASA [HC143] | -0.0202 (inactive) | -1.22 (inactive) | 0.0435 (inactive)
CASIEPLDLPAGNASASA [HC1597] | -0.888 (inactive) | 1.4 | -0.00883 (inactive)
CARRERSIKSAGNASASA [FS-863] | 3.74 (active) | 6.21 (active) | 7 (active)
CARRRRARSSAGNASASA [FS-3061] | 9.64 (active) | 8.93 (active) | 6.98 (active)
CAPRRRARSLAGNASASA [FS-2479] | 10.9 (active) | 12.2 (active) | 10.3 (active)
CARRWRSLRPAGNASASA [FS-1924] | -0.388 (inactive) | 2.12 | 2.35
CARRRRSRSSAGNASASA [FS-3263] | 8.31 (active) | 9.52 (active) | 8.33 (active)
CAAPQGSRSLAGNASASA [HC717] | -0.871 (inactive) | -1.2 (inactive) | 0.343 (inactive)
CARNFRFLSSAGNASASA [FS-3004] | -0.151 (inactive) | -0.288 (inactive) | -1.62 (inactive)
CARRYRGNDSAGNASASA [FS-3072] | -0.0765 (inactive) | -0.858 (inactive) | -0.417 (inactive)
